Laboratory results: the supplement of paper PMC10849652
The full data set covers some 7,900 targets. This sample favours those with a hit. About 0.6% of all pairs of compound and target were hits. Values without a mark were called inactive.

How the values were obtained:
Assay in all cases: log2 fold change, soluble protein after heating vs DMSO (PISA); higher = thermal stabilisation; K562 cells, 10 uM, 30 min; active = over 0.2 and 3.5 SD of the protein, either way, in both replicates (recomputed)
[1] = compound: COC1=CC=C(C=C1)CN2C=CC3=C2C=C(C=C3)C(=O)NO
Summary of the method: (§1)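 K562 cells at 2×10^6 cells/mL were exposed to 10 μM compound for 30 min, then aliquots were heated for 3 min across 48°C-58°C, pooled, and extracted in PBS containing 0.5% NP-40 at 4°C. The supernatant after 21,000xg for 90 min was taken as soluble protein and measured by TMTpro 16plex LC-MS/MS with channel sums equalised. Thermal stability is reported relative to control samples, with values from duplicates. Fold changes are given on a log2 scale.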

filanesib = compound: CON(C)C(=O)N1N=C(c2cc(F)ccc2F)S[C@@]1(CCCN)c1ccccc1 [filanesib]
Summary of the method: as §1

zotarolimus = compound: CO[C@H]1C[C@@H]2CC[C@@H](C)[C@@](O)(O2)C(=O)C(=O)N2CCCC[C@H]2C(=O)O[C@H]([C@H](C)C[C@@H]2CC[C@H](n3cnnn3)[C@H](OC)C2)CC(=O)[C@H](C)/C=C(\C)[C@@H](O)[C@@H](OC)C(=O)[C@H](C)C[C@H](C)/C=C/C=C/C=C/1C [zotarolimus]
Summary of the method: as §1

idasanutlin = compound: COc1cc(C(=O)O)ccc1NC(=O)[C@@H]1N[C@@H](CC(C)(C)C)[C@](C#N)(c2ccc(Cl)cc2F)[C@H]1c1cccc(Cl)c1F [idasanutlin]
Summary of the method: as §1

alisertib = compound: COc1cc(Nc2ncc3c(n2)-c2ccc(Cl)cc2C(c2c(F)cccc2OC)=NC3)ccc1C(=O)O [alisertib]
Summary of the method: as §1

[2] = compound: COc1cc2nc(-c3cc(F)ccc3O)nc(N[C@@H]3CNC[C@H]3C(C)(C)O)c2cc1OC
Summary of the method: as §1

gefitinib = compound: COc1cc2ncnc(Nc3ccc(F)c(Cl)c3)c2cc1OCCCN1CCOCC1 [gefitinib]
Summary of the method: as §1

[3] = compound: COc1cccc2cc(-c3nc([C@H]4CC[C@H](C(=O)O)CC4)n4ncnc(N)c34)[nH]c12
Summary of the method: as §1

lapatinib = compound: CS(=O)(=O)CCNCc1ccc(-c2ccc3ncnc(Nc4ccc(OCc5cccc(F)c5)c(Cl)c4)c3c2)o1 [lapatinib]
Summary of the method: as §1

pictilisib = compound: CS(=O)(=O)N1CCN(Cc2cc3nc(-c4cccc5[nH]ncc45)nc(N4CCOCC4)c3s2)CC1 [pictilisib]
Summary of the method: as §1

[4] = compound: CS(=O)(=O)c1ccc(-c2cnc(N)c(C(=O)Nc3ccccc3)n2)cc1
Summary of the method: as §1

crizotinib = compound: C[C@@H](Oc1cc(-c2cnn(C3CCNCC3)c2)cnc1N)c1c(Cl)ccc(F)c1Cl [crizotinib]
Summary of the method: as §1

[5] = compound: C[C@@H]1COCCN1C2=NC(=NC(=C2)C3(CC3)S(=O)(=O)C)C4=C5C=CNC5=CC=C4
Summary of the method: as §1

[6] = compound: C[C@H](C1=CC=C(C=C1)C(=O)NC2=C3C=CNC3=NC=C2)N
Summary of the method: as §1

duvelisib = compound: C[C@H](Nc1ncnc2nc[nH]c12)c1cc2cccc(Cl)c2c(=O)n1-c1ccccc1 [duvelisib]
Summary of the method: as §1

gandotinib = compound: Cc1cc(Nc2cc(CN3CCOCC3)c3nc(C)c(Cc4ccc(Cl)cc4F)n3n2)n[nH]1 [gandotinib]
Summary of the method: as §1

tozasertib = compound: Cc1cc(Nc2cc(N3CCN(C)CC3)nc(Sc3ccc(NC(=O)C4CC4)cc3)n2)n[nH]1 [tozasertib]
Summary of the method: as §1

[7] = compound: Cc1cc(SCc2sc(-c3ccc(C(F)(F)F)cc3)nc2C)ccc1OCC(=O)O
Summary of the method: as §1

doramapimod = compound: Cc1ccc(-n2nc(C(C)(C)C)cc2NC(=O)Nc2ccc(OCCN3CCOCC3)c3ccccc23)cc1 [doramapimod]
Summary of the method: as §1

ispinesib = compound: Cc1ccc(C(=O)N(CCCN)[C@@H](c2nc3cc(Cl)ccc3c(=O)n2Cc2ccccc2)C(C)C)cc1 [ispinesib]
Summary of the method: as §1

Chain of UniProt Q8NHP8 (Q8NHP8 whole entry, looked up): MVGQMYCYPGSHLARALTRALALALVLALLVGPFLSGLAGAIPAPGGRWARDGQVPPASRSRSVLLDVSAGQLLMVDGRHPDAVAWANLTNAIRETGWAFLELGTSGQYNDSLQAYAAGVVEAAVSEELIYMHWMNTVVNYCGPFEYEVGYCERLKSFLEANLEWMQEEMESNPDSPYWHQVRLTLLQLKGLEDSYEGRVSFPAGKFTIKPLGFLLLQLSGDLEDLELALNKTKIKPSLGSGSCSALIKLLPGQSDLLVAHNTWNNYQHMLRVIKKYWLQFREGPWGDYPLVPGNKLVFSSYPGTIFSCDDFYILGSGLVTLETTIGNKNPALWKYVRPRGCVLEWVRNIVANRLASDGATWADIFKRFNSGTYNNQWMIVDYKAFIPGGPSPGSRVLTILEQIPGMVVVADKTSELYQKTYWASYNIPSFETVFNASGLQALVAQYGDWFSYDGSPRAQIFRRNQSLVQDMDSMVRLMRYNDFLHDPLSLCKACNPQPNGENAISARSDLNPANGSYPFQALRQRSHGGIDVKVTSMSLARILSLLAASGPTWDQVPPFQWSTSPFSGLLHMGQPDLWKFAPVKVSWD
Chain of UniProt Q13200 (Q13200 whole entry, looked up): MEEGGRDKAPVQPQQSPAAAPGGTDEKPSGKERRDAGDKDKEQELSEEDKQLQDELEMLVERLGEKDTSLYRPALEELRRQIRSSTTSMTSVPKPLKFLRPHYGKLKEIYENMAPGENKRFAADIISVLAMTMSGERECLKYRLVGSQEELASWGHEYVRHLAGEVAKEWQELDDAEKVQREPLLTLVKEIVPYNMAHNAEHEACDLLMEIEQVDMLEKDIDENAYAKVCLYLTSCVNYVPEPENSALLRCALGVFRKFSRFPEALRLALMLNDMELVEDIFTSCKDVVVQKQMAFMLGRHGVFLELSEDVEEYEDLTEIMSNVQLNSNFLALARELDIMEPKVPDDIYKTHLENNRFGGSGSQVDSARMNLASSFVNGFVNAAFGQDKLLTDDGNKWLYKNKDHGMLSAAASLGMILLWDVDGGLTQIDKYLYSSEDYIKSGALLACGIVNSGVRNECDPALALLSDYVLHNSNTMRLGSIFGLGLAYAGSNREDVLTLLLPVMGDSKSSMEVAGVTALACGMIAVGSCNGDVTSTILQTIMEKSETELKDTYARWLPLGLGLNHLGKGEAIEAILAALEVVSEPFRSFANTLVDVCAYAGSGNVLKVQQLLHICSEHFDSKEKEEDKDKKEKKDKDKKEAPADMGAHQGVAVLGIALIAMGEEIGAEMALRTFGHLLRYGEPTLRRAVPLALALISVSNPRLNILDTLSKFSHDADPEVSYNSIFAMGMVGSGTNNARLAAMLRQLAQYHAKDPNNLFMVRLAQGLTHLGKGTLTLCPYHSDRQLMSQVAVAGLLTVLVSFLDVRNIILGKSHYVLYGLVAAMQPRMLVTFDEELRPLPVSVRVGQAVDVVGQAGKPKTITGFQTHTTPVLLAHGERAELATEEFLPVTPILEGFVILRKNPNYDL
Chain of UniProt O00233 (O00233 whole entry, looked up): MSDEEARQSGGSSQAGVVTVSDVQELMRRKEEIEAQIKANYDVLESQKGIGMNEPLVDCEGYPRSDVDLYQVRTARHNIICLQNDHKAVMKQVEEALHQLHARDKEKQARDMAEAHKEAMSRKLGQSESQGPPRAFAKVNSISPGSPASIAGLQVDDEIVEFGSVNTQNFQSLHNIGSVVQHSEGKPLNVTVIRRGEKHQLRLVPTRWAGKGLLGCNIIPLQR
Chain of UniProt P51665 (P51665 whole entry, looked up): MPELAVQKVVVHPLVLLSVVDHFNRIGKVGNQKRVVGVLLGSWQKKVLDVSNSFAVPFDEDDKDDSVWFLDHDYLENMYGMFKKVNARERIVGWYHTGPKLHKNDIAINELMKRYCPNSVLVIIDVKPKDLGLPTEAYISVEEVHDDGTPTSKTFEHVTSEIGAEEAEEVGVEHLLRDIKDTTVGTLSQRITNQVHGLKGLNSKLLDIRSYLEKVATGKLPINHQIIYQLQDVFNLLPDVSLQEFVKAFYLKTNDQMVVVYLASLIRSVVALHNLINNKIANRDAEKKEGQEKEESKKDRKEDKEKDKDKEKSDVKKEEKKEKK
Chain of UniProt Q6WKZ4 (Q6WKZ4 whole entry, looked up): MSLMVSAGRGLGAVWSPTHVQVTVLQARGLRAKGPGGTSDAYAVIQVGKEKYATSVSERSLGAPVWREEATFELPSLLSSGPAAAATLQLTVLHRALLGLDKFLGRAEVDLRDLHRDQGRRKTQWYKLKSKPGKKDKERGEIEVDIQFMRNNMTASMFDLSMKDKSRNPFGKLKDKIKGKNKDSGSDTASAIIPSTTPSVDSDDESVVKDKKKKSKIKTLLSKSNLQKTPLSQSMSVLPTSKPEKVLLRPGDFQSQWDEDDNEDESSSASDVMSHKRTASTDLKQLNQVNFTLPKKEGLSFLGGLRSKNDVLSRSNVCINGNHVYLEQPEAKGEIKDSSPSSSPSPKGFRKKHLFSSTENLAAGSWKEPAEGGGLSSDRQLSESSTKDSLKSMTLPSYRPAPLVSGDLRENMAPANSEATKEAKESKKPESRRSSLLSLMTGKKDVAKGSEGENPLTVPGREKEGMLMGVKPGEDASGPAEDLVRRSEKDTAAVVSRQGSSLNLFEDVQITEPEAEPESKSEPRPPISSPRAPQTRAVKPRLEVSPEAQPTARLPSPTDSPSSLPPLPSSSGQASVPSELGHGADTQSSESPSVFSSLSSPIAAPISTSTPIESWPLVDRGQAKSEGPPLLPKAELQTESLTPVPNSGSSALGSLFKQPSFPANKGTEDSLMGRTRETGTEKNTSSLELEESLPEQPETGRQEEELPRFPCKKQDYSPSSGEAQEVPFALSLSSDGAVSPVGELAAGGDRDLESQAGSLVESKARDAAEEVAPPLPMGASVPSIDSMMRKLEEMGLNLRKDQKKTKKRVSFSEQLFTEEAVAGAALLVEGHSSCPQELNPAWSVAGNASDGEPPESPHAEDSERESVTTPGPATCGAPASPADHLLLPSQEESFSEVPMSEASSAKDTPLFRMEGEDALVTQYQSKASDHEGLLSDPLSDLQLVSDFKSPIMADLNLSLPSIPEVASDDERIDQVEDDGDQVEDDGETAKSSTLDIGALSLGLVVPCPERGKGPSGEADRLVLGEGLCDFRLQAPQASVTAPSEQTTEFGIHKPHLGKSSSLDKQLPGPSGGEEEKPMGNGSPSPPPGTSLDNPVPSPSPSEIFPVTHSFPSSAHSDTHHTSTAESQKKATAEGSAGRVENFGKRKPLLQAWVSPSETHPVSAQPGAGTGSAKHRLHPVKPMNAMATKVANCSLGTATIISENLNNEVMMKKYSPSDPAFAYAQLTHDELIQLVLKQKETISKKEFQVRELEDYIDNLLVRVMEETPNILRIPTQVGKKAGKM
Chain of UniProt Q9UG56 (Q9UG56 whole entry, looked up): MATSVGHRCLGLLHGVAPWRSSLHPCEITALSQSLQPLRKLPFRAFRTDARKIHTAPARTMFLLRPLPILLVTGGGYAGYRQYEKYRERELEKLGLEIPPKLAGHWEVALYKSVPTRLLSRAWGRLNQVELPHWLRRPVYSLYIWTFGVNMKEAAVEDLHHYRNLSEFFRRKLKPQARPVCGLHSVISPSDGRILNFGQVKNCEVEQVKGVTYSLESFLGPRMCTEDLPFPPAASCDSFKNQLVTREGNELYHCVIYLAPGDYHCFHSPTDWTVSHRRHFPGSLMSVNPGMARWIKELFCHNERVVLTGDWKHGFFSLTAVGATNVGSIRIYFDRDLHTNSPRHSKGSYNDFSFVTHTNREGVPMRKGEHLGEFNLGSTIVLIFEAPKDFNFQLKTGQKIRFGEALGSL
Chain of UniProt P10644 (P10644 whole entry, looked up): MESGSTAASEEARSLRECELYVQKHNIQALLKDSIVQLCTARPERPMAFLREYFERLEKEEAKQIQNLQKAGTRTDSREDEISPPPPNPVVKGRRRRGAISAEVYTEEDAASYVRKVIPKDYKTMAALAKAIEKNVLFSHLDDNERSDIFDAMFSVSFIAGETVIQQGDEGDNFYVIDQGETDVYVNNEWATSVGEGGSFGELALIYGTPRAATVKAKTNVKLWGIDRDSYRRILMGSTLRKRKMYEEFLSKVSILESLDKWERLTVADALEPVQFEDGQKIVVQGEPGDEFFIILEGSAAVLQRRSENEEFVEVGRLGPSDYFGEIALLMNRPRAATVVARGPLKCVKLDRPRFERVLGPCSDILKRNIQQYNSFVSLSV
Chain of UniProt Q96KB5 (Q96KB5 whole entry, looked up): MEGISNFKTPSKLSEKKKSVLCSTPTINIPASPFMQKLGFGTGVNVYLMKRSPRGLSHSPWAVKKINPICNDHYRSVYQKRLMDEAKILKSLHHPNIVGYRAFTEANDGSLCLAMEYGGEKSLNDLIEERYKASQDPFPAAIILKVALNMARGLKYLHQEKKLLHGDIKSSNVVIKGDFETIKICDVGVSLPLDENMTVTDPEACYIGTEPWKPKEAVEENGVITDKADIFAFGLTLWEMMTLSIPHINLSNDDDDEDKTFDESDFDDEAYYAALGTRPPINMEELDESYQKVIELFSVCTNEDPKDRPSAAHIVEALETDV

Row | Target | log2 fold change [1] | log2 fold change (filanesib) | log2 fold change (zotarolimus) | log2 fold change (idasanutlin) | log2 fold change (alisertib) | log2 fold change [2] | log2 fold change (gefitinib) | log2 fold change [3] | log2 fold change (lapatinib) | log2 fold change (pictilisib) | log2 fold change [4] | log2 fold change (crizotinib) | log2 fold change [5] | log2 fold change [6] | log2 fold change (duvelisib) | log2 fold change (gandotinib) | log2 fold change (tozasertib) | log2 fold change [7] | log2 fold change (doramapimod) | log2 fold change (ispinesib)
1 | PISD (UniProt Q9UG56) | -0.018 | -0.012 | 0.015 | -0.074 | -0.024 | 0.148 | 0.008 | 0.012 | -0.009 | 0.036 | 0 | -0.023 | 0.045 | -0.018 | 0.044 | -0.004 | -0.025 | 0.036 | 0.006 | 0.02
2 | PRKAR1A (UniProt P10644) | 0.079 | 0.042 | 0.046 | -0.045 | -0.075 | 0.131 | 0.046 | -0.132 | 0 | 0.206 | 0.209 | 0.259 | 0.03 | 0.173 | 0.208 | 0.139 | 0.041 | 0.001 | 0 | -0.06
3 | POLR2I (UniProt P36954) | -0.012 | 0.041 | -0.017 | 0.029 | 0.061 | 0.076 | -0.003 | 0.062 | -0.006 | -0.041 | 0.003 | 0.334 | 0.052 | 0.001 | 0.085 | 0.336 | -0.086 | -0.032 | -0.047 | 0.127
4 | PSMD7 (UniProt P51665) | -0.059 | 0.054 | -0.014 | 0.01 | -0.032 | -0.027 | -0.049 | -0.022 | 0.089 | -0.078 | 0.077 | -0.001 | -0.053 | 0.072 | -0.073 | 0.078 | 0.003 | -0.003 | 0.069 | 0.018
5 | PBK (UniProt Q96KB5) | -0.01 | 0.056 | 0.112 | 0.027 | -0.032 | 0.014 | 0.084 | -0.169 | -0.001 | 0.086 | 0.048 | -0.046 | 0.051 | 0.134 | 0.006 | -0.136 | 0.109 | 0.157 | 0.015 | -0.066
6 | PLBD2 (UniProt Q8NHP8) | -0.069 | -0.015 | -0.029 | -0.012 | -0.048 | -0.007 | 0.018 | 0.041 | -0.008 | 0.027 | 0.014 | -0.07 | 0.044 | -0.008 | 0.045 | 0.003 | 0.015 | -0.028 | 0.022 | -0.088
7 | RAB11FIP1 (UniProt Q6WKZ4) | -0.024 | 0.004 | 0 | -0.015 | 0.368 | -0.03 | -0.009 | 0.007 | 0.01 | -0.107 | -0.071 | -0.096 | -0.001 | -0.038 | 0.004 | -0.01 | 0.057 | -0.003 | 0.047 | -0.251 (active)
8 | PSMD9 (UniProt O00233) | -0.028 | -0.053 | -0.021 | 0.005 | -0.074 | 0.056 | -0.013 | -0.005 | -0.021 | -0.261 (active) | -0.041 | -0.069 | 0.022 | -0.059 | 0.038 | -0.018 | -0.03 | -0.026 | 0.001 | 0.016
9 | PSMD2 (UniProt Q13200) | -0.036 | 0.051 | -0.015 | 0.039 | -0.089 | -0.071 | -0.043 | -0.053 | 0.077 | -0.059 | 0.017 | 0.019 | -0.063 | 0.075 | -0.064 | 0.015 | 0.023 | 0.004 | 0.021 | -0.017
